Only some compounds are listed: those with a hit (about 12% of all), similar ones and a draw of the others.
G9a inh: qHTS Assay for Inhibitors of Histone Lysine Methyltransferase G9a. 350,000 compounds, 8.8% hits. G9a H3K9 monomethylation, AlphaScreen, 2 h. Potency, µM (highest dose often 102 µM), for the others: at the top dose activity, negative = inhibition, actives largely listed as inhibitors. Histone-lysine N-methyltransferase EHMT2 (Homo sapiens), Q96KQ7; further: on the % scale 0 is the no-effect control and ±100 the full control effect; nearly all actives have a fitted effect of over 75% in size
Target sequence (Q96KQ7 913-1193 limits assumed): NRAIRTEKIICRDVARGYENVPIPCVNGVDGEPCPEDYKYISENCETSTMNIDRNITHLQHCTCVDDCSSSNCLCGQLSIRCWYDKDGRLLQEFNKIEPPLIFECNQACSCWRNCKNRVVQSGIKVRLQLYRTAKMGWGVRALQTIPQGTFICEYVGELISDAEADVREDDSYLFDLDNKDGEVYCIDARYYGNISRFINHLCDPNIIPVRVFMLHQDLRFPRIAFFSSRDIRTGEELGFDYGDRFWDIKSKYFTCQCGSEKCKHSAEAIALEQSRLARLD
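Quantitative HTS format: methyltransferase activity on a biotin-tagged H3K9 peptide is measured by AlphaScreen, using a rabbit anti-monomethyl-H3K9 antibody with streptavidin donor and anti-IgG acceptor beads. Final levels are 20 nM enzyme, 500 nM peptide, 20 uM SAM; 2 h RT.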
JMJD2A Tudor: qHTS Assay for Inhibitors of JMJD2A-Tudor Domain; AlphaScreen JMJD2A-Tudor / H3K4me3 peptide binding; 390,000 compounds, 4.4% hits; Potency, µM (titrated, usually from 114 µM), without a hit: at the top dose activity change, negative = inhibition, actives largely listed as inhibitors; Lysine-specific demethylase 4A (Homo sapiens), O75164; AID 504339, 2011; further: on the % scale 0 is the no-effect control and ±100 the full control effect; nearly all actives have a fitted effect of over 50% in size
HP1b binding inh: HTS for Inhibitors of HP1-beta Chromodomain Interactions with Methylated Histone Tails. AlphaScreen HP1-beta / biotin-H3K9me3 peptide binding. Potency, µM (highest dose often 114 µM), for the others: at the top dose activity change, negative = inhibition, usual class: inhibitors. 390,000 compounds, 0.56% hits. AID 540317, 2011; further: nearly all actives have a fitted effect of over 70% in size
Target sequence (P83916 whole entry, looked up): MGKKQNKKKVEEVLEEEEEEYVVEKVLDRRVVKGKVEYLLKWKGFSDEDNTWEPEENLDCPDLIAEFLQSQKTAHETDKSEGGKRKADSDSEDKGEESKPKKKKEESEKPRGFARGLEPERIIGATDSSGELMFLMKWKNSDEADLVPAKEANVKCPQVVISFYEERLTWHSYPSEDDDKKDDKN
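Compound inhibition of the preformed complex between 50 nM HP1-beta and 50 nM biotinylated H3K9me3 peptide was read by AlphaScreen. Buffer was PBS pH 7.4 with 0.01% Tween-20. Incubations ran 30 min at room temperature, with 10 ug/mL donor/acceptor beads.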
Sfp PPTase inh: qHTS Assay for Inhibitors of Bacillus subtilis Sfp phosphopantetheinyl transferase (PPTase) | 4'-phosphopantetheinyl transferase ffp (Bacillus subtilis), Q9F4F7 | Biochemical Sfp PPTase activity, qHTS | Potency, µM, for the others: largest response in the series, negative = inhibition, most hits filed as inhibitors | 310,000 compounds, 3.5% hits | AID 1490, 2009;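 further: the enzyme is Sfp with the accession as filed and its product quenches rhodamine fluorescence; 0% = enzyme reaction without inhibitor and -100% = no enzyme wells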
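Sfp 15 nM + cpd, 15 min RT; start w/ rhodamine-CoA 5 uM, BHQ-2-YbbR 12.5 uM (final); 50 mM Hepes pH 7.6, 10 mM MgCl2, 0.01% NP-40, 0.01% BSA; read 525/598 nm at 0 and 30 min.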
BAZ2B inh: qHTS Assay for Inhibitors of BAZ2B; Potency, µM (titrated, usually from 114 µM), without a hit: at the highest dose activity change, negative = inhibition, usual class: inhibitors; AlphaScreen BAZ2B-H3K14Ac peptide displacement; AID 504333, 2011; 360,000 compounds, 4.4% hits; Bromodomain adjacent to zinc finger domain protein 2B (Homo sapiens), Q9UIF8; further: on the % scale 0 is the no-effect control and ±100 the full control effect; nearly all actives have a fitted effect of over 60% in size
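AlphaScreen displacement: compounds (up to 110uM) incubated 30 min at room temperature with a preformed 50 nM BAZ2B/50 nM biotinylated H3K14Ac peptide complex in PBS pH 7.4 with Tween-20. Donor and acceptor beads at 10 ug/mL final added, 20 min light-protected before reading.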
The depositor's hits bear a star; u = inconclusive; x = not tested or not shown; [ ] = remark or other dose. The call rests on the fitted dose curve; in most records, active means well fitted curve in the direction sought with a large enough effect; inconclusive means small, poorly fitted or top-dose-only effect, or another doubt; inactive means no such curve, though single readings can be large; an effect the other way counts as inactive or inconclusive. Potency means the concentration at half of the fitted maximal effect.

SMILES	G9a inh	JMJD2A Tudor	HP1b binding inh	Sfp PPTase inh	BAZ2B inh
O=[N+]([O-])c1ccc(Sc2n[nH]c(-c3ccccc3)n2)nc1	u	56µM*	33%	2%	-4%
CCN(CC)CCC(c1ccc(N(C)C)cc1)c1c(OC)cc(OC)c2c1OC(=O)CC2c1ccc(OC)cc1 (stereo unspecified)	x	16µM*	u	-12%	x
COc1ccc(N2CCN(C(c3ccc(F)cc3)c3sc4nc(-c5ccco5)nn4c3O)CC2)cc1 (stereo unspecified)	u	u	u	x	40µM*
O=C(NCC(=O)N1CCCC(C(F)(F)F)C1)c1cccs1 (stereo unspecified)	x	2%	85%	x	x
Nc1ccccc1SCC(=O)Nc1nccs1	u	4%[57.1 µM]	34%	10%	-2%
CC1Nc2nc(N(C)C)[nH]c(=O)c2NC1C (stereo unspecified)	3.2µM*	28µM*	61%	-8%	u
Cc1ccn2c(=O)c(C(=O)NC3CCCCC3C)c(O)nc2c1 (stereo unspecified)	-10%	-8%	53%	x	-3%
COCCN(CC(=O)Nc1cccc(C)c1C)C(=O)c1cc2c(s1)CCC2	u	u	-9%	x	u
COc1ccc(CC(=O)N2CC(=O)Nc3ccc(F)cc3C2c2ccccc2)cc1 (stereo unspecified)	-2%[59 µM]	-25%	11%	x	0%
CCC(C)(C)n1nnnc1C(c1ccc(OC)c(OC)c1)N1CCN(c2ccc(F)cc2)CC1 (stereo unspecified)	22µM*	u	-3%	u	6%
O=C(c1cc(C(F)(F)F)cc(C(F)(F)F)c1)N1CCC[C@@]2(CCN(Cc3nccs3)C2)C1	-1%[12.7 µM]	x	x	22%	x
Nc1ccc(Cc2nc3cc4ccccc4cc3[nH]2)cc1	-22%[59 µM]	u	5%	12%	-36%
Cc1ccn2c(Nc3ccc4c(c3)OCO4)c(-c3ccc(Cl)cc3)nc2c1	2.8µM*	-33%	-9%	x	x
O=[N+]([O-])c1ccc(O)c(CN2CCCCCC2)c1	1%[0.501 µM]	-10%	11%	u	3%
O=C1CCCCN1CCCC(=O)N1CCCC(Nc2ccccc2)C1 (stereo unspecified)	-4%	-10%	32%	12%	-16%
Nc1ccc2nc(SCc3cccc(F)c3)sc2c1	45µM*	-33%	-7%	-19%	x
CC(=O)NC1C(OC2OC(CC(O)C3OC([N+]4=CCC(=O)NC4=O)C(O)C3O)C(O)C(O)C2NC(=O)/C=C/CCCCCCCCC(C)C)OC(CO)C(O)C1O (stereo unspecified)	12%[59 µM]	x	x	-6%	x
COc1ccc(C2=C(Nc3ccc(C)cc3C)c3ccccc3C2=O)cc1	u	28µM*	-20%	x	-25%
CCC(=O)NC1=C(Nc2ccc(N)cc2)C(=O)c2ccccc2C1=O	50µM*	-23%	u	-1%	u
Cc1ccccc1-c1cc2nc(-c3ccc([N+](=O)[O-])cc3)cc(=O)n2[nH]1	-40%	-24%	0%	-14%	1%
CCOC(=O)c1c(C)nc2ccccc2c1-c1ccccc1	0%[59 µM]	28%	96%	79µM*	22%
CCC(C(=O)NC1CCCCCC1)n1nc(C)c2c(C)n(-c3ccccc3)nc2c1=O (stereo unspecified)	77%	u	4%	13%	-22%
CCCCn1c(N)c(N(CC)C(=O)CSCc2c(C)noc2C)c(=O)[nH]c1=O	45µM*	-14%	30%	13%	-8%
O=c1c2cn[nH]c2[nH]c(=S)n1-c1cccc(Cl)c1	32µM*	-25%	35%	-23%	-20%
COc1ncc2nc(-c3cccs3)c(=O)n(Cc3ccc(F)cc3)c2n1	24%[0.501 µM]	x	x	-9%	x
Cc1ccccc1OC(C)C(=O)Nc1ccc(S(=O)(=O)Nc2nccs2)cc1 (stereo unspecified)	50µM*	-18%	15%	15%	-24%
OC(CCN1CCCCC1)(c1ccccc1)C1C[C@@H]2C=C[C@H]1C2 (stereo partly specified)	-33%[59 µM]	-15%	51%	x	-10%
Cc1cccc(OCCSc2nc(N)cc(N)n2)c1	x	-12%[11.4 µM]	-10%	45µM*	u
